From the supplement of paper PMC10849652 come the findings set out here.

About 7,900 targets were measured; listed, in parts, are those with a hit and a random draw of the rest. About 0.6% of all pairs of compound and target were hits.

Sequence of UniProt Q9HAV4 (Q9HAV4 whole entry, looked up): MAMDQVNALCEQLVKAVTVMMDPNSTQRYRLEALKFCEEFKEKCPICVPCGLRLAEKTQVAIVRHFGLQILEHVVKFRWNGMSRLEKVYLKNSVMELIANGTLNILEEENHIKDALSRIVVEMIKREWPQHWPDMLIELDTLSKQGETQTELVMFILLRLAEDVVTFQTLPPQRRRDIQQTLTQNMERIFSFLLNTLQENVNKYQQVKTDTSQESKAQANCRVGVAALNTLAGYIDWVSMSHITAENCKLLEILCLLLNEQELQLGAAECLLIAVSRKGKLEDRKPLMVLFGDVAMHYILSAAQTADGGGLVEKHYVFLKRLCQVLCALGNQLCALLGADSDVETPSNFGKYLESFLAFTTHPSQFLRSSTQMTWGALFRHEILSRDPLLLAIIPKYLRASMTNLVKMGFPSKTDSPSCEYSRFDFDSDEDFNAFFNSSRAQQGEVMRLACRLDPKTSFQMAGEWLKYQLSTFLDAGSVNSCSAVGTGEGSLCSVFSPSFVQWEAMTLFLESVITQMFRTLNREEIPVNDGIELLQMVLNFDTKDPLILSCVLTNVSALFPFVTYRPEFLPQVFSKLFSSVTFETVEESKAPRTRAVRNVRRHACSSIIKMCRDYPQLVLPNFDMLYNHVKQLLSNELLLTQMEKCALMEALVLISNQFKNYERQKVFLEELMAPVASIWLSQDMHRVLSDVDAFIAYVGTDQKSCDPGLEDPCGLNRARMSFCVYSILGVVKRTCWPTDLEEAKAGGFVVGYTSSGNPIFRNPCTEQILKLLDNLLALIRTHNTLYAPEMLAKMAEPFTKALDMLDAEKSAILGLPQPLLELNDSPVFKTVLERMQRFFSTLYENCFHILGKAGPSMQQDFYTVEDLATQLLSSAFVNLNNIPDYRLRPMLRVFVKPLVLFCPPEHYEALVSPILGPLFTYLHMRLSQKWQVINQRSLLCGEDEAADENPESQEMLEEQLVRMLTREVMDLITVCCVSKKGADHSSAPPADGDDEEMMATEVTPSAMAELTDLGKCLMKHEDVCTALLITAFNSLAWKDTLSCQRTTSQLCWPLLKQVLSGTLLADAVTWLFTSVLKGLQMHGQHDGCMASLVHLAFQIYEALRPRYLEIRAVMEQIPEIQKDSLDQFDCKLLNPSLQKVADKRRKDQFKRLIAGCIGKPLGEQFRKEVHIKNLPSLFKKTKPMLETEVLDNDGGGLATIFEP
Sequence of UniProt Q9H267 (Q9H267 whole entry, looked up): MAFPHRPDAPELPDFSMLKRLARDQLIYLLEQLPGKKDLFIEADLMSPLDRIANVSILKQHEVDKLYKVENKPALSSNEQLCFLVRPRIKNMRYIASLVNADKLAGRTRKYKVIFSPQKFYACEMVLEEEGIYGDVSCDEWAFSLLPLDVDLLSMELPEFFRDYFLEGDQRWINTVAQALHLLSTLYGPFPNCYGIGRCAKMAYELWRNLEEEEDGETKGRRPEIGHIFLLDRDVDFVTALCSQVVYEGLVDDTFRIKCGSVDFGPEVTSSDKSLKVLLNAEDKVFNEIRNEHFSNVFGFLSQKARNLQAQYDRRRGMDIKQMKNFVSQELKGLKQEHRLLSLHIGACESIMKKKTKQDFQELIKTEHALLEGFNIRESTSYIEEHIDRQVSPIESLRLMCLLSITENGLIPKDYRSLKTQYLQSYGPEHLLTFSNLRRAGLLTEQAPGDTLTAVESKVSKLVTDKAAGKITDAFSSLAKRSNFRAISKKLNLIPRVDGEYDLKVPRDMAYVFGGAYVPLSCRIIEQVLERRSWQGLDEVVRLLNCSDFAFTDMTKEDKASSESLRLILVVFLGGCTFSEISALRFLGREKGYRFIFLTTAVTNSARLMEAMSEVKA
Sequence of UniProt Q8IWA0 (Q8IWA0 whole entry, looked up): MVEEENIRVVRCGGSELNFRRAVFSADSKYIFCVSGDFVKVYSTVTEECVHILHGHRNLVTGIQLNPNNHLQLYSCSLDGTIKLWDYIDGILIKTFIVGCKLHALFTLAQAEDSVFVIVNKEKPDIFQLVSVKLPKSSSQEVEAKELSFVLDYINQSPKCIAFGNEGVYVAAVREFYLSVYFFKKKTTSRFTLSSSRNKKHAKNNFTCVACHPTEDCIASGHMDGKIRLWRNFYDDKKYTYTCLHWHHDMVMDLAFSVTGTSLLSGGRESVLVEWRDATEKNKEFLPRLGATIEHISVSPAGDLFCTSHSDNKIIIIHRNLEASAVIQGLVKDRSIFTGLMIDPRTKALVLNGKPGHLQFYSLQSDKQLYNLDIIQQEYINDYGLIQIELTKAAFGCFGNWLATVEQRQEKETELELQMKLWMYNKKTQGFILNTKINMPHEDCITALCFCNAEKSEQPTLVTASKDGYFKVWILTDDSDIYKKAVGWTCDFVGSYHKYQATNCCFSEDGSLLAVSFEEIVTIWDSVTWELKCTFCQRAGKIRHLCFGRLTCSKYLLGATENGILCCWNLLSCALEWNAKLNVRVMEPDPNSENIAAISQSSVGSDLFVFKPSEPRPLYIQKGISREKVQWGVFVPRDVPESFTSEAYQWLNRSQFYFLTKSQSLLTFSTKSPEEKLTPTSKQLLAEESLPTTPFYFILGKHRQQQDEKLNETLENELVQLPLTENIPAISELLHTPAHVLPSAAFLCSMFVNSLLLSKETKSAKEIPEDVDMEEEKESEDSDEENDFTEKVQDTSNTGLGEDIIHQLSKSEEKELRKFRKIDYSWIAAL
Sequence of UniProt Q14157 (Q14157 whole entry, looked up): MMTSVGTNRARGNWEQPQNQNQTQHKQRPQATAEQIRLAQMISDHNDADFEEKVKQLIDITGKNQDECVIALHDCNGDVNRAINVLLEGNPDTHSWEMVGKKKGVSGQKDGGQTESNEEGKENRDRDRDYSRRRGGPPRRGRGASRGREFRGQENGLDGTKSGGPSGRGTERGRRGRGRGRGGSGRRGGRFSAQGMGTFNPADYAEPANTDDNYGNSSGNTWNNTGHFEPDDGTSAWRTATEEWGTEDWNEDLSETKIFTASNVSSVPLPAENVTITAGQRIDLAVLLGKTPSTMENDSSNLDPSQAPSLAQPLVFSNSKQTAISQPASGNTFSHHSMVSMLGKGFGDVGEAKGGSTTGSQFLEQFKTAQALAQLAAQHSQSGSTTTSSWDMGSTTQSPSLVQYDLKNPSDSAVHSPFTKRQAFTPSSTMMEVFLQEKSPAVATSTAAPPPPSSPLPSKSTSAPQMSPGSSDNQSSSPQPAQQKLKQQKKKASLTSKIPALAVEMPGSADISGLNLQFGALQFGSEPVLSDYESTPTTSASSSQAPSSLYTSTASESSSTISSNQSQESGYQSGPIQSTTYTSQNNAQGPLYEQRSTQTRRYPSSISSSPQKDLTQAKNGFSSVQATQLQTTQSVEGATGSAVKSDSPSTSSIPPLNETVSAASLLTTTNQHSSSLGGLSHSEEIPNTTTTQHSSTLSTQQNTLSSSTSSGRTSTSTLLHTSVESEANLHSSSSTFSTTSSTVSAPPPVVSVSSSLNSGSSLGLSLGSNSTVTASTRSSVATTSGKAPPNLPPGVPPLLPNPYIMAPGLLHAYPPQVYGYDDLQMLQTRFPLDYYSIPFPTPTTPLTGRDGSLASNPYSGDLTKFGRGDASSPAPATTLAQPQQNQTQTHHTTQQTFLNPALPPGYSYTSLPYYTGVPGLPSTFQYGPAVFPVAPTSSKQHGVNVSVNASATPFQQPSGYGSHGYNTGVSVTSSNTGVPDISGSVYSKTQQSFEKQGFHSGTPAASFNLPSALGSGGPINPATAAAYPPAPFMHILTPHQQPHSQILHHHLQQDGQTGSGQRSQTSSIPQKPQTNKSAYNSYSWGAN
Sequence of UniProt A6NIH7 (A6NIH7 whole entry, looked up): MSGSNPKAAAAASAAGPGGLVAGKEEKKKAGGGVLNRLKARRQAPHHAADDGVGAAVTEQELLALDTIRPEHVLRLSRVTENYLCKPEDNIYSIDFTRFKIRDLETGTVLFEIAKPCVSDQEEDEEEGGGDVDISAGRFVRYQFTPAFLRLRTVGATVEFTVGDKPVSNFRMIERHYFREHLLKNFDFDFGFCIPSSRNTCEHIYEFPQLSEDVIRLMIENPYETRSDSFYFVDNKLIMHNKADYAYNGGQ
Sequence of UniProt Q96LJ8 (Q96LJ8 whole entry, looked up): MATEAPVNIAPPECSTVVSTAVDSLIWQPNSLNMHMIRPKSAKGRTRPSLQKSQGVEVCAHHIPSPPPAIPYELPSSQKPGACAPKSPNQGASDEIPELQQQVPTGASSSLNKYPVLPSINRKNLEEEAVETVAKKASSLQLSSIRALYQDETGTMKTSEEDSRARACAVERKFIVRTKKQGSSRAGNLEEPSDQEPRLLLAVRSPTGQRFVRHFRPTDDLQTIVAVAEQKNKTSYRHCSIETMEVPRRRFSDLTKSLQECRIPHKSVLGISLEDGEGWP
Sequence of UniProt Q9H6R7 (Q9H6R7 whole entry, looked up): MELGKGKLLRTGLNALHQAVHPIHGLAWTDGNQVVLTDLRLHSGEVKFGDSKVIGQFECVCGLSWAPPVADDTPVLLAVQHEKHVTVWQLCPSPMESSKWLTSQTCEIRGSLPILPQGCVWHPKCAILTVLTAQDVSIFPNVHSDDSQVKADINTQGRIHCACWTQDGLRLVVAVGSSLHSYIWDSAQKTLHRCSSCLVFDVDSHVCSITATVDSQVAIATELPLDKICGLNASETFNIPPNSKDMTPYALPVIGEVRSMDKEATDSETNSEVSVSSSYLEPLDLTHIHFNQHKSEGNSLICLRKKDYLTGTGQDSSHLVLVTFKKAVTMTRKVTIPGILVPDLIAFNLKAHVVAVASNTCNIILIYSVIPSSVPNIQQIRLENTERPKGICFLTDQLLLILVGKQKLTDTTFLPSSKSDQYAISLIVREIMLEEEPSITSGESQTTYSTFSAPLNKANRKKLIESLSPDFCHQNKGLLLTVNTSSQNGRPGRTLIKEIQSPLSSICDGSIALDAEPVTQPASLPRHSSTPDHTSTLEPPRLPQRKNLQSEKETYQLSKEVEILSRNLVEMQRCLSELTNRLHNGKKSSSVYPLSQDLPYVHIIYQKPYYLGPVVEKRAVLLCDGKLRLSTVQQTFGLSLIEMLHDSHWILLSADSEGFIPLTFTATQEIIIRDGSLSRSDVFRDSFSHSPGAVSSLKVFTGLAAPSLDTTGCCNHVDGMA

Compound in the test: C1=CC=C(C=C1)[C@H](COC2=CC3=C(C=C2)NC(=O)N3)NC(=O)C4=CC=CN(C4=O)CC5=CC(=C(C=C5)F)F
Description: log2 fold change, soluble protein after heating vs DMSO (PISA); higher = thermal stabilisation; K562 cells, 10 uM, 30 min; active = over 0.2 and 3.5 SD of the protein, either way, in both replicates (recomputed). The essentials: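 K562 cells (2×10^6 cells/mL) were treated with 10 μM compound for 30 min, and aliquots were heated for 3 min over 48°C-58°C. Pooled aliquots were extracted in PBS with 0.5% NP-40 at 4°C, and the supernatant after 21,000xg for 90 min was measured by TMTpro 16plex LC-MS/MS with channel sums equalised. Reported thermal stability, relative to control samples and from duplicates, is a log2 fold change.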
In the case of VPS33B (UniProt Q9H267), the log2 fold change was -0.102 (inactive).
On to USP24 (UniProt Q9UPU5), for which the log2 fold change was 0.114 (inactive).
The value for UBIAD1 (UniProt Q9Y5Z9) was 0.012 (inactive); that for TMEM9B (UniProt Q9NQ34) was 0.043 (inactive); that for TRIM4 (UniProt Q9C037) was -0.049 (inactive).
Then WDR75 (UniProt Q8IWA0), with -0.031 (inactive); and TTI1 (UniProt O43156), with -0.034 (inactive).
Then VTA1 (UniProt Q9NP79), with 0.007 (inactive); and VPS51 (UniProt Q9UID3), with -0.047 (inactive).
In the case of TRAPPC11 (UniProt Q7Z392), the log2 fold change is 0.004 (inactive).
The value for UBE2S (UniProt Q16763) was 0.002 (inactive).
Consider UCHL5 (UniProt Q9Y5K5), for which the log2 fold change was -0.048 (inactive).
The value for WDR43 (UniProt Q15061) was 0.026 (inactive); that for TMEM63B (UniProt Q5T3F8) was 0.059 (inactive); that for UBXN10 (UniProt Q96LJ8) was 0.011 (inactive).
The value for UHRF1BP1L (UniProt A0JNW5) was 0.024 (inactive).
Then WDCP (UniProt Q9H6R7), with 0.013 (inactive).
As for UNC119B (UniProt A6NIH7), the log2 fold change is -0.093 (inactive).
On to XRCC6 (UniProt P12956), for which the log2 fold change is -0.04 (inactive).
The value for XPO5 (UniProt Q9HAV4) was -0.037 (inactive).
With UBAP2L isoform 5 (UniProt Q14157), the log2 fold change was 0.055 (inactive).
The value for TMEM70 (UniProt Q9BUB7) was -0.002 (inactive); that for WASHC2A (UniProt Q641Q2) was -0.006 (inactive).
